Data on 37 sequences can be found in paper PMC5700166.

The experiment deals with T1, GST-Nv-NF-kB (Ser allele) (Nematostella vectensis, UniProt A7UNT2 2-411).
T1 sequence: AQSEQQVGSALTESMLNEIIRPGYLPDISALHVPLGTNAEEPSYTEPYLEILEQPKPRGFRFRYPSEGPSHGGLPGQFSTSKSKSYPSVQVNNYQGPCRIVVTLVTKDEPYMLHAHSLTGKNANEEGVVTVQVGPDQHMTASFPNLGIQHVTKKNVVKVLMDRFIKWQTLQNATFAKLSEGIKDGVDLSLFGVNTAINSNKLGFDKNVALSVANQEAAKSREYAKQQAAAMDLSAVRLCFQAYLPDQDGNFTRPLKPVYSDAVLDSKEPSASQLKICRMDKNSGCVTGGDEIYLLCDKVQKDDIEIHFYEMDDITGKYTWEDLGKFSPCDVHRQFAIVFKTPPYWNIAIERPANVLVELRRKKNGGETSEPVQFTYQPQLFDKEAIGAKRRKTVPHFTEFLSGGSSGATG
Nature of the experiment: protein-binding microarray (PBM); PBM: ~300 nM protein, 6 mM HEPES pH 7.8, 80 mM KCl, 0.5 mM EDTA, 0.5 mM EGTA, 6% glycerol, 35 ng/ul poly-dIdC, 1% milk, 1 h, room temperature; Ap Aiptasia and Nv Nematostella (sea anemones) / Co Capsaspora / Aq Amphimedon (sponge) / Dm Drosophila / Hu human; RHD is the Rel homology domain; high values mean tight binding. The following applies: dsDNA, one strand shown.
For “CCGATTAACATCAGAAATACCCATGATGTTAATCGGGTCTTGATTCGCTTGACGCTGCTG”, the binding signal is 4.71 z-score. Turning to “CCGATTAACATCAAGCCCCCCCCTGATGTTAATCGGGTCTTGATTCGCTTGACGCTGCTG”, the binding signal was determined as 4.25 z-score. To “CCGATTAACATCAAAATTCCCGTTGATGTTAATCGGGTCTTGATTCGCTTGACGCTGCTG” belongs 6.44 z-score; to “CCGATTAACATCAGAAGACCCCCTGATGTTAATCGGGTCTTGATTCGCTTGACGCTGCTG”, 3.72 z-score; to “CCGATTAACATCAGAATACCCCCTGATGTTAATCGGGTCTTGATTCGCTTGACGCTGCTG”, 6.16 z-score.

“CCGATTAACATCACATATCCCCCTGATGTTAATCGGGTCTTGATTCGCTTGACGCTGCTG” came in with a binding signal of 6.2 z-score. As to “CCGATTAACATCAAATTTACCCCTGATGTTAATCGGGTCTTGATTCGCTTGACGCTGCTG”, the binding signal worked out at 5.32 z-score. To “CCGATTAACATCAGGCCTTCCCCTGATGTTAATCGGGTCTTGATTCGCTTGACGCTGCTG” belongs 5.25 z-score.

In turn, “CCGATTAACATCATACCCCCCCATGATGTTAATCGGGTCTTGATTCGCTTGACGCTGCTG” showed a binding signal of 3.11 z-score.

Regarding “CCGATTAACATCAGGGATTTTTATGATGTTAATCGGGTCTTGATTCGCTTGACGCTGCTG”, the binding signal is 5.24 z-score.

In turn, “CCGATTAACATCACAGCCCCCCCTGATGTTAATCGGGTCTTGATTCGCTTGACGCTGCTG” came in with a binding signal of 3.62 z-score. Regarding “CCGATTAACATCAAAATACCCCTTGATGTTAATCGGGTCTTGATTCGCTTGACGCTGCTG”, the binding signal came out at 6.34 z-score.

The sequence “CCGATTAACATCAAACCCCCCCTTGATGTTAATCGGGTCTTGATTCGCTTGACGCTGCTG” returned a binding signal of 4.97 z-score. To “CCGATTAACATCAAAATCACCCCTGATGTTAATCGGGTCTTGATTCGCTTGACGCTGCTG” belongs 3.66 z-score. With “CCGATTAACATCAAAATGCCCCCTGATGTTAATCGGGTCTTGATTCGCTTGACGCTGCTG”, the binding signal was 4.81 z-score.

The sequence “CCGATTAACATCACATTGGGAAATGATGTTAATCGGGTCTTGATTCGCTTGACGCTGCTG” had a binding signal of 1.58 z-score. “CCGATTAACATCATCAGGGGGGATGATGTTAATCGGGTCTTGATTCGCTTGACGCTGCTG” registered a binding signal of 3.78 z-score. To “CCGATTAACATCAGGGGGAGTCATGATGTTAATCGGGTCTTGATTCGCTTGACGCTGCTG” belongs 5.02 z-score. In the case of “CCGATTAACATCAAGGGGGGAACTGATGTTAATCGGGTCTTGATTCGCTTGACGCTGCTG” it was 6.05 z-score. To “CCGATTAACATCAAATTCCCTTATGATGTTAATCGGGTCTTGATTCGCTTGACGCTGCTG” belongs 6.07 z-score.

As to “CCGATTAACATCAGGAACCCCCCTGATGTTAATCGGGTCTTGATTCGCTTGACGCTGCTG”, the binding signal came out at 5.44 z-score.

Take “CCGATTAACATCAGGGGACTTCATGATGTTAATCGGGTCTTGATTCGCTTGACGCTGCTG”: the binding signal amounted to 6.12 z-score. To “CCGATTAACATCACGGGGTTTTCTGATGTTAATCGGGTCTTGATTCGCTTGACGCTGCTG” belongs 5.22 z-score; to “CCGATTAACATCAAAAAATCTCCTGATGTTAATCGGGTCTTGATTCGCTTGACGCTGCTG”, 1.5 z-score. In the case of “CCGATTAACATCACTTTGGGAAATGATGTTAATCGGGTCTTGATTCGCTTGACGCTGCTG” it was 1.89 z-score; in that of “CCGATTAACATCAATCCCCCCCGTGATGTTAATCGGGTCTTGATTCGCTTGACGCTGCTG”, 4.97 z-score. The sequence “CCGATTAACATCATGGGAAGGTTTGATGTTAATCGGGTCTTGATTCGCTTGACGCTGCTG” yielded a binding signal of 1.52 z-score.

In turn, “CCGATTAACATCAGAAAGTTCCCTGATGTTAATCGGGTCTTGATTCGCTTGACGCTGCTG” gave a binding signal of 3.65 z-score. To “CCGATTAACATCAAACCCCCCCCTGATGTTAATCGGGTCTTGATTCGCTTGACGCTGCTG” belongs 5.04 z-score; to “CCGATTAACATCAGGGTAATTTATGATGTTAATCGGGTCTTGATTCGCTTGACGCTGCTG”, 6 z-score.

“CCGATTAACATCAGGGGGAACAATGATGTTAATCGGGTCTTGATTCGCTTGACGCTGCTG”: the binding signal amounted to 6.27 z-score.

“CCGATTAACATCACAAATACCCCTGATGTTAATCGGGTCTTGATTCGCTTGACGCTGCTG” came in with a binding signal of 4.74 z-score. In the case of “CCGATTAACATCAGGGGGGAGACTGATGTTAATCGGGTCTTGATTCGCTTGACGCTGCTG” it was 5.69 z-score.

“CCGATTAACATCAGGGGGGGGGATGATGTTAATCGGGTCTTGATTCGCTTGACGCTGCTG” displayed a binding signal of 5.68 z-score.

Sequence “CCGATTAACATCAAATGTGGGAATGATGTTAATCGGGTCTTGATTCGCTTGACGCTGCTG” registered a binding signal of 1.31 z-score. In the case of “CCGATTAACATCAGGGAAACTTATGATGTTAATCGGGTCTTGATTCGCTTGACGCTGCTG” it was 6.07 z-score; in that of “CCGATTAACATCAGAACCCCCCCTGATGTTAATCGGGTCTTGATTCGCTTGACGCTGCTG”, 5.04 z-score.
